Assay in all cases: DAPPL (digital affinity profiling via proximity ligation, sequencing); 10 mM Tris-HCl pH 7.5, 50 mM NaCl, 1 mM DTT, 4% glycerol, room temperature, 30 min; GST-TFs on glutathione beads, 16-mer random dsDNA library, 0.1% formaldehyde crosslink after washing; high values mean tight binding
Settings in all cases: protein: recombinant; tags: N-terminal GST; dsDNA, one strand shown

Assay [1] deals with T1, ERF (Homo sapiens, UniProt P50548 1-548).
T1 sequence: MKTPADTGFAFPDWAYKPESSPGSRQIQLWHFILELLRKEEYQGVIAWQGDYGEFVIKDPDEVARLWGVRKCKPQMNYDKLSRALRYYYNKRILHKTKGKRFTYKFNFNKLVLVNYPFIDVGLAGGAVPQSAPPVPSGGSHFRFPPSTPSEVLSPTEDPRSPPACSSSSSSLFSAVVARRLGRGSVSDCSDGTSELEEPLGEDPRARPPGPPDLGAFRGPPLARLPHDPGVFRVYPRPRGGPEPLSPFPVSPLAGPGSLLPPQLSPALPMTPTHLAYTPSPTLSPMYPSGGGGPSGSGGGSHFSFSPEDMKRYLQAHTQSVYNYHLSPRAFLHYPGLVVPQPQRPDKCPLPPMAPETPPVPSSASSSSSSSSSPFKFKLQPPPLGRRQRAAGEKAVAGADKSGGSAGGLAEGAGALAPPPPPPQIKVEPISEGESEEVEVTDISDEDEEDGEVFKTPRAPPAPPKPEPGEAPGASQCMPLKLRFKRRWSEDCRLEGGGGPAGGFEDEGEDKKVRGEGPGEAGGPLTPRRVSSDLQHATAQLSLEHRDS
The method in brief:
(§1)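 Pools were built from human transcription factors expressed in yeast as GST fusions, captured on glutathione beads and DNA-barcoded, along with a tag-only sample. Incubation with 200 nmole of a 16-mer random double-stranded DNA library lasted 30 min at room temperature in Tris/NaCl/DTT/glycerol buffer, and was followed by washing, 0.1% formaldehyde crosslinking, proximity ligation, PCR amplification and Illumina NextSeq500 sequencing. Binding signal is the quotient of each hexamer's read frequency for a factor and its frequency for the tag-only sample.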

For assay [2], the target named is T2, ETV3L (Homo sapiens, UniProt Q6ZN32 1-361).
T2 sequence: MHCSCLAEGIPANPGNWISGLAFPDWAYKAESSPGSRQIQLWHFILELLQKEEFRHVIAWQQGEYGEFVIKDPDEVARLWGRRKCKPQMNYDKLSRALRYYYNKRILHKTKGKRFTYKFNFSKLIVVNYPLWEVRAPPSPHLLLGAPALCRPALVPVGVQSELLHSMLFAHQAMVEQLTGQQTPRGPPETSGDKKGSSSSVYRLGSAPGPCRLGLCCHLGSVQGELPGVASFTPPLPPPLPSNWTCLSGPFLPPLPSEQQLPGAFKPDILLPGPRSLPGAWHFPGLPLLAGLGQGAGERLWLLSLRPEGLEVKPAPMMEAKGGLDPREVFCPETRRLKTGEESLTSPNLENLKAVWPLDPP
The method in brief: as §1

In assay [3] the target is T3, ETS2 (Homo sapiens, UniProt P15036 1-469).
T3 sequence: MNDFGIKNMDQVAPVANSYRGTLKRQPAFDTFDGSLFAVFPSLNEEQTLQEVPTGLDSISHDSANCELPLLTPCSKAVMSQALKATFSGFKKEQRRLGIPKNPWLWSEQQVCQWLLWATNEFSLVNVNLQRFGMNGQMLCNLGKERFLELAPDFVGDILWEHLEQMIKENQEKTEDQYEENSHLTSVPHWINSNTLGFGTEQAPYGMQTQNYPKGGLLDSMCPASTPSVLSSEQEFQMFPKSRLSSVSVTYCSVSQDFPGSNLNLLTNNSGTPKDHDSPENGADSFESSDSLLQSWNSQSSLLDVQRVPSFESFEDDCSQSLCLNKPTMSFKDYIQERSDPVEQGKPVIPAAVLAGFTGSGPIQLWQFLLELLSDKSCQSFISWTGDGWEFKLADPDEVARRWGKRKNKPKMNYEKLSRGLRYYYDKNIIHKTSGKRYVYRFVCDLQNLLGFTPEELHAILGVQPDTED
The method in brief: as §1

For assay [4], the target named is T4, SPDEF (Homo sapiens, UniProt O95238 1-335).
T4 sequence: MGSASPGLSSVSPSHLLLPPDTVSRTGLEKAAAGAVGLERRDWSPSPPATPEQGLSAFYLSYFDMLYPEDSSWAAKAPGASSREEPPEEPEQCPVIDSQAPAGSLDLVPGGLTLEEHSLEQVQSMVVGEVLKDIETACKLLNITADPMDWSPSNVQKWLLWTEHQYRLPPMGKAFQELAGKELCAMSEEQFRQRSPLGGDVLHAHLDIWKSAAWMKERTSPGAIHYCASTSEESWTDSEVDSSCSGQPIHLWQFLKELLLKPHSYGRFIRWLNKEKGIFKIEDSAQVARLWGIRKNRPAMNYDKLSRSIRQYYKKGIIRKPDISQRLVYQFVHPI
The essentials:
as §1

The target of assay [5] is T5, ETV7 (Homo sapiens, UniProt Q9Y603 1-341).
T5 sequence: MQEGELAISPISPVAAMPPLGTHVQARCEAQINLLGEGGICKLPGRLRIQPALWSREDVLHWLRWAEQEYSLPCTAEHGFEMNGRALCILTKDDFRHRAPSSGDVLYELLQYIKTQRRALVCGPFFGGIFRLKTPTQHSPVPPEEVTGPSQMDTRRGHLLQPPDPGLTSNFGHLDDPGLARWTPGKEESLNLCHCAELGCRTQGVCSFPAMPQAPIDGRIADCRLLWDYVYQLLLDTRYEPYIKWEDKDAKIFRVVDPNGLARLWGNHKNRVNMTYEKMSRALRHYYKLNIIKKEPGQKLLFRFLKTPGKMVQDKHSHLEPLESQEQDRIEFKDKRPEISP
The method in brief: as §1

For assay [6], the target named is T6, ELF5 (Homo sapiens, UniProt Q9UKW6-2 1-255).
T6 sequence: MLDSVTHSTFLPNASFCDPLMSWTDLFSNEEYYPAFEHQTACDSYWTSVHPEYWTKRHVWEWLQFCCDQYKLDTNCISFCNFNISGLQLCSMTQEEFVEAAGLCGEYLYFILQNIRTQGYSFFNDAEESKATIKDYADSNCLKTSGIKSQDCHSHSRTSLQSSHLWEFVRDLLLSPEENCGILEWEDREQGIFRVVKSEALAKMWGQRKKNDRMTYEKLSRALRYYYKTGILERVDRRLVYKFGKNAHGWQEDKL
The essentials:
as §1

Assay [7] concerns the target T7, ETV3 (Homo sapiens, UniProt P41162-2 1-143).
T7 sequence: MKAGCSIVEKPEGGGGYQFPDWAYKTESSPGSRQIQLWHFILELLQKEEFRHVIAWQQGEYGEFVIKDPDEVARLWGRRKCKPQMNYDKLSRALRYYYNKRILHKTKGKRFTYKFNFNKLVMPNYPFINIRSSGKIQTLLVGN
The essentials: as §1

The target in assay [8] is ETV6 (Homo sapiens, UniProt P41212 1-452). The essentials:
as §1

Sequence of ETV6 (P41212 whole entry): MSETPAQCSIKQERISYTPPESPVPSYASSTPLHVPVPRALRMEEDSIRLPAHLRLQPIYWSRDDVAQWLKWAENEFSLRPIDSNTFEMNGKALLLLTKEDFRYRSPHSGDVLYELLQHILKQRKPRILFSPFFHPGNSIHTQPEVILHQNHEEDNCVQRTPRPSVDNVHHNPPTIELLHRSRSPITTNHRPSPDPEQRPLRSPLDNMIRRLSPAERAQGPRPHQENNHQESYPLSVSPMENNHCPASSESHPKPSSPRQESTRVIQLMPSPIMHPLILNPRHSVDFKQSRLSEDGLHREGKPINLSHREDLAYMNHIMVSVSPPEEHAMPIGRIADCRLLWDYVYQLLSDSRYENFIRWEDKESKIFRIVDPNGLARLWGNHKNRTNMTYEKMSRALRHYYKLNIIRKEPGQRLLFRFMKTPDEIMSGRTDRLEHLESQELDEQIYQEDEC

For ACTGCC, the binding signal in assay [1] was 1.4 fold enrichment (6-mer frequency, TF over GST control); in assay [2] it was 1.46 fold enrichment (6-mer frequency, TF over GST control); in assay [3], 1.29 fold enrichment (6-mer frequency, TF over GST control); in assay [4], 1.46 fold enrichment (6-mer frequency, TF over GST control); in assay [5] it was 1.34 fold enrichment (6-mer frequency, TF over GST control); in assay [6], 1.43 fold enrichment (6-mer frequency, TF over GST control). Moreover, the binding signal in assay [7] is 1.46 fold enrichment (6-mer frequency, TF over GST control); in assay [8], 1.4 fold enrichment (6-mer frequency, TF over GST control).
For TCCCGA, the binding signal in assay [1] is 1.34 fold enrichment (6-mer frequency, TF over GST control); in assay [2], 1.21 fold enrichment (6-mer frequency, TF over GST control); in assay [3], 1.29 fold enrichment (6-mer frequency, TF over GST control); in assay [4], 1.37 fold enrichment (6-mer frequency, TF over GST control); in assay [5], 1.35 fold enrichment (6-mer frequency, TF over GST control); in assay [6] it was 1.52 fold enrichment (6-mer frequency, TF over GST control). Further, the binding signal in assay [7] is 1.26 fold enrichment (6-mer frequency, TF over GST control); in assay [8] it was 1.22 fold enrichment (6-mer frequency, TF over GST control).
Turning to TGCATA, the binding signal was 1.09 fold enrichment (6-mer frequency, TF over GST control) in assay [1]; 1.23 fold enrichment (6-mer frequency, TF over GST control) in assay [2]; 1.17 fold enrichment (6-mer frequency, TF over GST control) in assay [3]; 1.18 fold enrichment (6-mer frequency, TF over GST control) in assay [4]; 1.23 fold enrichment (6-mer frequency, TF over GST control) in assay [5]; 1.06 fold enrichment (6-mer frequency, TF over GST control) in assay [6]. The binding signal in assay [7] is 1.11 fold enrichment (6-mer frequency, TF over GST control); in assay [8], 1.05 fold enrichment (6-mer frequency, TF over GST control).
Regarding TCCTGA, the binding signal in assay [1] was 1.26 fold enrichment (6-mer frequency, TF over GST control); in assay [2], 1.43 fold enrichment (6-mer frequency, TF over GST control); in assay [3] it was 1.59 fold enrichment (6-mer frequency, TF over GST control); in assay [4], 1.69 fold enrichment (6-mer frequency, TF over GST control); in assay [5], 1.32 fold enrichment (6-mer frequency, TF over GST control); in assay [6], 1.92 fold enrichment (6-mer frequency, TF over GST control). In addition, the binding signal in assay [7] was 1.71 fold enrichment (6-mer frequency, TF over GST control); in assay [8] it was 1.51 fold enrichment (6-mer frequency, TF over GST control).
With CTGCAC, the binding signal in assay [1] was 1.11 fold enrichment (6-mer frequency, TF over GST control); in assay [2] it was 1.16 fold enrichment (6-mer frequency, TF over GST control); in assay [3] it was 1.12 fold enrichment (6-mer frequency, TF over GST control); in assay [4], 1.17 fold enrichment (6-mer frequency, TF over GST control); in assay [5] it was 1.05 fold enrichment (6-mer frequency, TF over GST control); in assay [6], 1.1 fold enrichment (6-mer frequency, TF over GST control). Besides, the binding signal was 1.23 fold enrichment (6-mer frequency, TF over GST control) in assay [7] and 1.24 fold enrichment (6-mer frequency, TF over GST control) in assay [8].
Regarding ATGGGT, the binding signal was 1.36 fold enrichment (6-mer frequency, TF over GST control) in assay [1]; 1.27 fold enrichment (6-mer frequency, TF over GST control) in assay [2]; 1.37 fold enrichment (6-mer frequency, TF over GST control) in assay [3]; 1.42 fold enrichment (6-mer frequency, TF over GST control) in assay [4]; 1.41 fold enrichment (6-mer frequency, TF over GST control) in assay [5]; 1.34 fold enrichment (6-mer frequency, TF over GST control) in assay [6]. Besides, the binding signal was 1.3 fold enrichment (6-mer frequency, TF over GST control) in assay [7] and 1.33 fold enrichment (6-mer frequency, TF over GST control) in assay [8].
TATCTG: the binding signal was 1.2 fold enrichment (6-mer frequency, TF over GST control) in assay [1]; 1.41 fold enrichment (6-mer frequency, TF over GST control) in assay [2]; 1.11 fold enrichment (6-mer frequency, TF over GST control) in assay [3]; 1.13 fold enrichment (6-mer frequency, TF over GST control) in assay [4]; 1.2 fold enrichment (6-mer frequency, TF over GST control) in assay [5]; 1.14 fold enrichment (6-mer frequency, TF over GST control) in assay [6]. Further, the binding signal is 1.21 fold enrichment (6-mer frequency, TF over GST control) in assay [7] and 1.17 fold enrichment (6-mer frequency, TF over GST control) in assay [8].
Turning to GTCCCC, the binding signal was 1.23 fold enrichment (6-mer frequency, TF over GST control) in assay [1]; 1.15 fold enrichment (6-mer frequency, TF over GST control) in assay [2]; 1.15 fold enrichment (6-mer frequency, TF over GST control) in assay [3]; 1.14 fold enrichment (6-mer frequency, TF over GST control) in assay [4]; 1.27 fold enrichment (6-mer frequency, TF over GST control) in assay [5]; 1.13 fold enrichment (6-mer frequency, TF over GST control) in assay [6]. Also, the binding signal in assay [7] was 1.14 fold enrichment (6-mer frequency, TF over GST control); in assay [8] it was 1.24 fold enrichment (6-mer frequency, TF over GST control).

For the origin of these results see article PMC7862700, “An all-to-all approach to the identification of sequence-specific readers for epigenetic DNA modifications on cytosine”.
